# The list is not random: actives were taken first. Their share in the collection is about 6.8%.
# Fluor 339 460: intrinsic fluorescence of library compounds, ex339/em460 – biochemical, MLSMR library, data from DPM-DC assay, artefact control, profiling panel | compound autofluorescence, ex339/em460 nm, NADH buffer; stronger effect = higher value; 1 = no-compound wells, NADH background | fluorescence fold increase at 10 µM | AID 709 | 65,000 tested, 5.5% active;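 active means at 10 µM, mean starting fluorescence two-fold or more over control wells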;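 further: signal is the first read of a kinetic run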
# NADH enzymes: inhibitors of enzymes used to reach an NAD/NADH endpoint; coupled PK/LDH NADH assays, four targets; IC50, µM (series often up to 10 µM); AID 774; 65,000 tested, 0.02% active;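 active means single-dose screening hits from any of four coupled enzyme assays that gave an IC50 when retested across doses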;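 further: the DPM-DC format reads NADH fluorescence rather than 340 nm absorbance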
# Spn MK inh: S. pneumoniae mevalonate kinase inhibition; purified MK, PK/LDH-coupled NADH absorbance 340 nm; inhibition, % at 10 µM; 65,000 tested, 0.48% active; AID 555;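 active means ranked among the strongest by inhibition in the single 10 µM screen, a fixed top-ranked set picked for dose follow-up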
# DPM-DC inhibit: blocks S. pneumoniae diphosphomevalonate decarboxylase | purified DPM-DC, PK/LDH coupled NADH fluorescence | calls only at 10 µM | 65,000 tested, 0.49% active | AID 556;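 active means the 320 compounds with the highest percent inhibition in the single-dose primary screen, excluding strongly autofluorescent ones, cut at about 32% in these data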;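 further: kinetic rate of NADH fluorescence loss reporting ADP formed by the decarboxylase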
# PMK inhibit: inhibitors of Streptococcus pneumoniae phosphomevalonate kinase. purified PMK, PK/LDH-coupled NADH absorbance 340 nm. inhibition, % at 10 µM. 65,000 tested, 0.49% active;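 active means top-ranked compounds by inhibition in the single 10 µM screen, taking a fixed number of the strongest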
# Abs 340nm: absorbance at 340 nm; compound absorbance at 340 nm, fold over control; AID 708; fold change at 10 µM; 65,000 tested, under 10 active;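 active means at 10 µM dose, initial 340 nm absorbance at least 2 fold that of control wells; inactive means change under 2 fold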;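 further: initial absorbance extrapolated from kinetic A340 decline of NADH oxidation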
# Numbers stand for hits; - = inactive; . = not tested or not shown; + = active, no number.
SMILES,Fluor 339 460,NADH enzymes,Spn MK inh,DPM-DC inhibit,PMK inhibit,Abs 340nm
COc1cc(NC(=O)c2ccco2)c(OC)cc1NC(=O)CCC(=O)Nc1cc(C)ccc1C,2.74,-,-,+,-,-
COCc1cc(=O)[nH]c(Nc2nc(C)c3ccc(C)cc3n2)n1,-,-,-,-,28,-
CCCc1cc(N2CCCC(C(=O)NCC)C2)n2ncnc2n1 (configuration not stated),-,-,-,-,-,-
CCOC(=O)c1[nH]c2ccc(OC)cc2c1NC(=O)c1nonc1C,-,-,-,-,-,-
COc1cccc(Nc2cc(C)nc3nc(C)nn23)c1,-,-,-,-,-,-
CC(C)(C)c1ccccc1OCCCCCNCCO,-,-,44,-,52,-
COc1cccc2c3c(c(C)nc12)CC(C)O3 (configuration not stated),3.67,-,-,.,-,-
COC(=O)C1(C)NC(=O)c2ccccc2N1 (configuration not stated),2.1,-,-,.,-,-
CC(=O)Nc1ccc(S(=O)(=O)N2CCN(c3cc(C)nc4ccccc34)CC2)cc1,-,-,-,-,-,-
Cc1cc(C)cc(OCc2ccc(C(=O)O)o2)c1,-,-,-,-,-,-
Cc1cc(N2CCCCC2)n2ncc(-c3ccc(Cl)cc3)c2n1,3.73,-,-,.,-,-
CCNc1oc(-c2cccc3ccccc23)nc1C#N,2.13,-,-,.,-,-
Clc1ccc(N2CCN(c3ncnc4c3oc3ccccc34)CC2)cc1,3.7,-,-,.,-,-
O=c1[nH]c2c(cc1CNCCN1CCOCC1)c(-c1cccc(F)c1)nn2-c1ccccc1,3.5,-,-,-,-,-
COc1ccc(-c2cn3c(C)c(C(=O)Nc4cc(NC(C)=O)ccc4OC)sc3n2)cc1,3.4,-,-,.,-,-
Cc1noc(C)c1CSc1nnc2sc3ccccc3n12,-,-,-,-,-,-
Cc1nc2oc(C(=O)c3ccccc3)c(N)c2c2c1COC(C)(C)C2,-,-,-,-,-,-
CC1CCCCC1NC(=O)CSc1nnc(-c2ccccc2)n1N (configuration not stated),-,-,-,-,-,-
COC(=O)c1cccc(NC(=O)c2nn(C)c(=O)c3ccccc23)c1,-,-,-,-,-,-
OC(CNC1CCCCC1)CN1CCN(CC(O)CNC2CCCCC2)CC1 (configuration not stated),-,-,-,-,-,-
O=C(CSc1nnc(-c2ccccn2)n1Cc1ccccc1)Nc1ccc2c(c1)OCO2,-,-,-,-,-,-
CCOc1cc2c(C#N)c(N3CCOCC3)nc(N)c2c(N)n1,5.1,-,-,.,-,-
Cc1n[nH]c(C)c1S(=O)(=O)Nc1ccc2c(c1)OCCO2,-,-,-,-,-,-
COc1ccc(-n2c3c(cc(C(=O)Nc4ccc5c(c4)C(=O)NC5=O)c2=O)C(=O)CCC3)cc1,-,-,-,-,-,-
CCc1nc2oc3cc(OC)ccc3c(=O)c2c(=O)n1Cc1ccco1,-,-,-,-,-,-
SMILES,Fluor 339 460,NADH enzymes,Spn MK inh,DPM-DC inhibit,PMK inhibit,Abs 340nm
CC(=O)N1CCC(N2CCN(c3ccccc3F)CC2)CC1,-,-,-,-,36.0,-
COc1ccc(C(=O)N2CCC(C(=O)Nc3ccc(OC)c(OC)c3)CC2)cc1,-,-,-,-,-,-
COc1ccc(C(=O)Nc2ccc3oc(-c4cccc(F)c4)nc3c2)cc1OC,2.13,-,-,.,-,-
CCOCCCNc1ncnc2c1[nH]c1ccccc12,-,-,-,-,-,-
O=C(NC1CCCCC1)C(c1ccccc1)N1CCCC1 (configuration not stated),-,-,-,-,-,-
Cc1nc2[nH]c(=O)c3c(n2n1)NC1=C(C(=O)CC(C)(C)C1)C3c1ccccc1 (configuration not stated),3.96,-,-,.,-,-
C=C(C)CSc1nnc(-c2ccccc2)n1N,-,-,-,-,-,-
COc1c(N2CCNC(C)C2)c(F)cc2c(=O)c(C(=O)O)cn(C3CC3)c12 (configuration not stated),3.9,-,-,.,-,-
O=C(O)c1ccc(COc2ccc3c4c(c(=O)oc3c2)CCC4)o1,3.5,-,-,.,-,-
O=C(NCc1ccc2c(c1)OCO2)c1ccc(C2SCC(=O)N2Cc2ccco2)cc1 (configuration not stated),-,-,-,-,-,-
CCOc1c(C)cc(-c2ncccc2O)cc1C,3.8,-,-,-,-,-
Cc1nn(-c2ccccc2)c2[nH]c(=O)c(CNc3ccc(N4CCOCC4)cc3)cc12,-,-,-,-,-,-
CCOC(=O)N1CCN(C(=O)c2ccc(NC(=O)c3ccc(C)cc3)cc2)CC1,-,-,-,-,-,-
CCOc1ccc(S(=O)(=O)Nc2ccccc2C(=O)NCC2CCCO2)cc1 (configuration not stated),2.14,-,-,.,-,-
CN(C)C(=O)CSc1cccc2cccnc12,3.9,-,-,.,-,-
CCN(CC)C(=O)c1cc2c(=O)n3cccc(C)c3nc2n1C,4.98,-,-,.,-,-
COc1ccc(OC)c(S(=O)(=O)N2CCC(C(=O)Nc3cccc(C(F)(F)F)c3)CC2)c1,-,-,-,-,-,-
CCOC(=O)N1CCC(NC(=O)c2cn(-c3ccc(OC)cc3)c(=O)c3ccccc23)CC1,-,-,-,-,-,-
COc1ccc2c(c1)CCc1c(C(=O)Nc3ccn(Cc4ccc(C)cc4)n3)noc1-2,-,-,-,-,-,-
N#Cc1sc2nc3c(c(-c4ccco4)c2c1N)CCCC3,-,-,-,-,-,-
N#Cc1nc(-c2ccccc2F)oc1NC1CCCCC1,2.1,-,-,.,-,-
N#CC1=C(c2ccccc2)N=P(N2CCOCC2)(N2CCOCC2)N=C1N1CCOCC1,-,-,-,-,-,-
C=CCn1c(SCn2nnc3ccccc3c2=O)nnc1C1CCCCC1,-,-,-,-,-,-
CCOc1ccc(-n2c(=S)sc3c(=O)[nH]c(SCC(=O)NCc4ccco4)nc32)cc1,-,-,-,-,-,-
CCN(CC(=O)NC)S(=O)(=O)c1ccc(Br)cc1,-,-,-,-,-,-
SMILES,Fluor 339 460,NADH enzymes,Spn MK inh,DPM-DC inhibit,PMK inhibit,Abs 340nm
CCOC(=O)c1[nH]c2ccc(OC)cc2c1NS(=O)(=O)c1ccc(OC)cc1OC,-,-,-,-,-,-
NC12CC3CC(C1)CC(CO)(C3)O2,-,-,-,-,-,-
COC(=O)Nc1nnc(-c2ccccc2Cl)s1,2.9,-,-,-,-,-
Cc1cc(C)c(Cn2c(=O)n(CCCC(=O)NCc3ccco3)c(=O)c3ccccc32)c(C)c1,-,-,-,-,-,-
COc1ccccc1-c1coc2c(CN3CCN(C)CC3)c(O)ccc2c1=O,2.16,-,-,.,-,-
COc1ccc(-c2cc(C(F)(F)F)n3nc(C(=O)N4CCCCC4)cc3n2)cc1,2.26,-,-,.,-,-
Cc1cc(C(=O)COc2ccc3ccc(=O)oc3c2)c(C)n1Cc1cccs1,2.62,-,-,-,-,-
CC(=O)Nc1nc2ccc(-c3nc4ccccc4o3)cc2s1,2.2,-,-,.,-,-
COc1c(Br)cc2c(C)c(C(=O)O)oc2c1Br,-,-,43,-,-,-

# Screening data (PubChem)
